Screening results deposited in PubChem BioAssay by several laboratories.
Rows were chosen to be rich in hits. Some 1.3% of all compounds tested hit in one or more screens of this group.
C-LANA FP – blocks KSHV LANA C-terminal domain binding to DNA; MBP-C-LANA/FAM-LBS DNA binding, fluorescence polarization; inhibition, % at 9 µM; 340,000 tested, 0.078% active; AID 504423;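 active = highest replicate inhibition at or above 60% at 9 µM, even if other replicates fall short; inactive = all replicates below 60% inhibition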
MCL1-BIM inh – disrupts human MCL1 binding to BIM-BH3 peptide; Q07820; GST-MCL1 / FITC-Bim-BH3 fluorescence polarization; inhibition, % at 10.9 µM; 320,000 tested, 0.68% active;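 active = inhibition above the mean inhibition of all tested compounds plus 3 SD, set per campaign, cut at about 40% in these data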;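 also: higher means more loss of mP so more displacement of Bim peptide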
GLD-1 TGE inh – GLD-1-TGE RNA interaction inhibition (C. elegans). Q17339. purified GLD-1 + fluorescein TGE RNA, fluorescence polarization. inhibition, % at 5.96 µM. 320,000 tested, 0.44% active. AID 2280;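 active = percent inhibition above a per-plate cutoff, the plate mean of test compounds plus 3 SD, cut at about 30% in these data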
BCLXL inh – Bcl-xL (human) inhibition. inhibition, % at 10.9 µM. 320,000 tested, 0.7% active. GST-Bcl-xL / FITC-Bim BH3 peptide fluorescence polarization. Q07817;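 active = inhibition above the mean of all tested compounds plus 3 SD, cutoff set per campaign, cut at about 30% in these data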;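 also: inhibitors lower millipolarization by displacing the labeled peptide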
Keap1 Nrf2 FP – Keap1-Nrf2 (human) interaction inhibition; Q14145; Keap1 Kelch-Nrf2 peptide fluorescence polarization, 1536-well; inhibition, % at 9.4 µM; 340,000 tested, 0.15% active; in the data active = inhibition above about 12%;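 also: human Keap1 Kelch domain with fluorescein labeled Nrf2 9mer peptide probe; higher means more block of Keap1 binding to Nrf2 peptide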
Target sequence (Q14145 whole entry, looked up, the tested form may be a part): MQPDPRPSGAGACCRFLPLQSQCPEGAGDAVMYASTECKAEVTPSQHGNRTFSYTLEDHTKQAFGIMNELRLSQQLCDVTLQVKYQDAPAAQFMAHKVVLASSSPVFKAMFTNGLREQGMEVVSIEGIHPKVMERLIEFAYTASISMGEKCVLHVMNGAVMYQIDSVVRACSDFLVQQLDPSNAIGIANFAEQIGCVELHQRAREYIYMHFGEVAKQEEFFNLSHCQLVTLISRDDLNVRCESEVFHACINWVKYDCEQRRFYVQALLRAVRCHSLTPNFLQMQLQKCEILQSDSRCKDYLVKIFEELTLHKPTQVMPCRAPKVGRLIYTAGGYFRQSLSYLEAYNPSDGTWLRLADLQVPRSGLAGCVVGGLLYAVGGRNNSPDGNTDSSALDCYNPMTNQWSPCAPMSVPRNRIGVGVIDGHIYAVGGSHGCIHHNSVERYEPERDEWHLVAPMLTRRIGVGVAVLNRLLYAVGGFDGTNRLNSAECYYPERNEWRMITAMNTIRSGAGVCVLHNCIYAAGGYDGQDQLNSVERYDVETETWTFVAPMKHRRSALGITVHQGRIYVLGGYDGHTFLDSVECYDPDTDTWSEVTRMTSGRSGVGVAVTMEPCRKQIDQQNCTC
eLon inh – E. coli protease La inhibition. P0A9M0. purified E. coli Lon protease, fluorescence polarization. inhibition, % at 7.94 µM. 360,000 tested, 0.42% active. AID 602123; in the data active = inhibition above about 13%, passing the limit was not always enough
Bcl-xL conf – counter-screen for MCL1 inhibitors: confirmation of human Bcl-xL inhibitors | inhibition, % at 10.9 µM | AID 2166 | 1,700 tested, 54% active | shares compounds with MCL1-BIM inh | GST-Bcl-xL / FITC-Bim BH3 peptide FP binding;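 active = inhibition above a cutoff equal to the mean inhibition of all tested compounds plus 3 SD, cut at about 30% in these data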
MCL1 BIM confirm – confirmation of human MCL1 and BIM-BH3 interaction inhibitors; shares compounds with MCL1-BIM inh; GST-MCL1 / FITC-Bim-BH3 fluorescence polarization; inhibition, % at 10.9 µM; 1,700 tested, 61% active; AID 2168;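 active = inhibition above the average of all tested compounds plus 3 SD, cut at about 40% in these data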
Large screens that a line does not name were inactive (follow-up assays come after a bar, where shown).

Cn1cnnc1SCC(=O)Nc1sc2c(c1C(N)=O)CCC2	MCL1-BIM inh 56 | Bcl-xL conf inactive | MCL1 BIM confirm 56
Cc1cccc(Nc2c([N+](=O)[O-])ccc3nonc23)c1C	none (no result: MCL1-BIM inh, GLD-1 TGE inh, BCLXL inh)
O=S(=O)(Nc1cccc(S(=O)(=O)N2CCCCCC2)c1)c1ccccc1	none
Cc1ccc(-c2nn(-c3ccccc3)cc2/C=C2\SC(=S)N(CC(=O)O)C2=O)cc1	MCL1-BIM inh 70 | Bcl-xL conf inactive | MCL1 BIM confirm inactive
COc1ccc(CCNC(N)=S)cc1OC	none
COc1ccccc1NS(=O)(=O)c1ccc(N/N=C/c2ccccc2OCC(=O)O)c([N+](=O)[O-])c1	MCL1-BIM inh 140.6, GLD-1 TGE inh 94.2, BCLXL inh 135.8 | Bcl-xL conf 184.5 | MCL1 BIM confirm active
COc1ccccc1Cc1c(-c2ccc(Cl)cc2)nc2ccc(Br)cn12	none (no result: C-LANA FP, MCL1-BIM inh, GLD-1 TGE inh, BCLXL inh, Keap1 Nrf2 FP)
O=c1c2c(ncn2C2CCCC2)n(Cc2ccccc2)c(=O)n1CCOc1ccc(Br)cc1	MCL1-BIM inh 53.4 | Bcl-xL conf inactive | MCL1 BIM confirm inactive
Cc1nc2ccc(S(=O)(=O)NCC(=O)NCc3ccc(Cl)cc3)cc2s1	none
Cc1ccc(NC(=S)Nc2ccccn2)cc1C	none
CCCNC(=O)c1ccc2c(=O)c(O)c(C)[nH]c2c1	none
CCCCN(C(=O)c1cccc(-n2cccc2)c1)c1c(N)n(CCCC)c(=O)[nH]c1=O	none
N#C/C(=C\c1ccco1)c1nc2ccccc2s1	MCL1-BIM inh 75.0, GLD-1 TGE inh 55.4, BCLXL inh 79.1 | Bcl-xL conf inactive | MCL1 BIM confirm inactive
CC1(c2ccc3noc(-c4ccc(F)cc4)c3c2)OCCO1	MCL1-BIM inh 83, GLD-1 TGE inh 89, BCLXL inh 74 | Bcl-xL conf 78 | MCL1 BIM confirm 111
Cc1ccc(S(=O)(=O)C(C#N)c2nc3ccccc3nc2N2CCCC2)cc1 (stereo unspecified)	MCL1-BIM inh 74.8, GLD-1 TGE inh 56.8, BCLXL inh 83.1 | Bcl-xL conf 63.6 | MCL1 BIM confirm 63.2
O=C(COC(=O)c1ccc2ncsc2c1)Nc1cc([N+](=O)[O-])ccc1Cl	MCL1-BIM inh 42 | Bcl-xL conf inactive | MCL1 BIM confirm inactive
O=C(CN1CCSC1=O)N1CCN(S(=O)(=O)c2ccccc2)CC1	MCL1-BIM inh 55 | Bcl-xL conf inactive | MCL1 BIM confirm inactive
Cc1ccn2cc(-c3ccc(O)c(O)c3)nc2c1	MCL1-BIM inh 56 | Bcl-xL conf 58 | MCL1 BIM confirm 58
O=C(CCCCn1ccc(=O)[nH]c1=O)Nc1ccc(C(=O)O)c(O)c1	none (no result: MCL1-BIM inh, GLD-1 TGE inh, BCLXL inh)
COc1cccc(-n2c(SCc3cc(=O)oc4cc(O)c(O)cc34)nc3ccccc3c2=O)c1	MCL1-BIM inh 51.2 | Bcl-xL conf inactive | MCL1 BIM confirm 63.3
Cc1cc(C(=O)NCC2CCCCC2)ccc1[N+](=O)[O-]	none
c1ccc(COc2ncnc3c2ncn3CCCNCc2cccs2)cc1	none (no result: C-LANA FP, MCL1-BIM inh, GLD-1 TGE inh, BCLXL inh, Keap1 Nrf2 FP)
O=[N+]([O-])c1ccc2nc(-c3ccc(OC(F)F)cc3)cn2c1	MCL1-BIM inh 94 | Bcl-xL conf inactive | MCL1 BIM confirm inactive
COc1cc(C2C3CN(C)CC=C3C(C#N)=C(N)C2(C#N)C#N)ccc1OC(C)C (stereo unspecified)	MCL1-BIM inh 65.8, BCLXL inh 59.6 | Bcl-xL conf inactive | MCL1 BIM confirm inactive
